Screens deposited in PubChem BioAssay by several laboratories.
Most compounds without a hit are left out; they make up all but 2.4% or so of the library.
PfG6PD inh: PfG6PD (Plasmodium falciparum) enzyme inhibition; PfGluPho enzyme, NADPH resazurin-diaphorase fluorescence; inhibition, % at 20 µM; 350,000 tested, 0.78% active; AID 504690;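 active means inhibition reaching at least a set limit at 20 µM in the primary screen, cut at about 59% in these data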
PfM18AAP inh: PfM18AAP enzyme inhibition; recombinant PfM18AAP, H-Glu-NHMec fluorogenic cleavage; inhibition, % at 7.35 µM; 290,000 tested, 1.2% active;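 active means inhibition above the campaign mean inhibition over all tested compounds plus 3 SD, cut at about 28% in these data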
APOBEC3G inh: inhibitors of human APOBEC3G DNA deaminase; recombinant A3G, ssDNA deamination FAM/TAMRA fluorescence; inhibition, % at 20 µM; Q9HC16; 330,000 tested, 0.28% active;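 active means inhibition of at least 40% at 20 µM, with no more than 30% in the related APOBEC3A deaminase screen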
Target sequence (Q9HC16 whole entry, looked up): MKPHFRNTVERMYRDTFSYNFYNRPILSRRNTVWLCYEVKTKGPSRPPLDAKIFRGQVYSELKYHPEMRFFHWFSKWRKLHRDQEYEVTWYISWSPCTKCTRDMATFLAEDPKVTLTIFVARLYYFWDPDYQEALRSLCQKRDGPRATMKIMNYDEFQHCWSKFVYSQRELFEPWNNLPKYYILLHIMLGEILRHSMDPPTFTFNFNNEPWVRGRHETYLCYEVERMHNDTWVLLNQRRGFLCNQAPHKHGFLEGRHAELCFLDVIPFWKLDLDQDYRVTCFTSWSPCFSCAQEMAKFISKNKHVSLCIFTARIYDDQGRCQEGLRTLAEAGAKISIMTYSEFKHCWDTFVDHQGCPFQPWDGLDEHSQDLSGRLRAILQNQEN
CR mimetic SO: yeast age-related superoxide inhibition as caloric restriction mimetic. S. cerevisiae aged cells, superoxide DHE fluorescence; stronger effect = lower value. superoxide response (% of plate mean), % at 10 µM. 330,000 tested, 0.18% active. AID 2690;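 active means superoxide response under a set limit, about three screen SD below normal, cut at about 65% in these data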;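 further: yeast aged for seven days with compound at 30 °C before DHE staining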
APOBEC3A inh: human APOBEC3A DNA deaminase inhibition; inhibition, % at 20 µM; recombinant A3A, FAM/TAMRA ssDNA deamination fluorescence; AID 493011; 330,000 tested, 0.41% active; P31941;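 active means at least 40% inhibition at 20 µM here, with at most 30% in a related deaminase screen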
Target sequence (P31941 whole entry, looked up): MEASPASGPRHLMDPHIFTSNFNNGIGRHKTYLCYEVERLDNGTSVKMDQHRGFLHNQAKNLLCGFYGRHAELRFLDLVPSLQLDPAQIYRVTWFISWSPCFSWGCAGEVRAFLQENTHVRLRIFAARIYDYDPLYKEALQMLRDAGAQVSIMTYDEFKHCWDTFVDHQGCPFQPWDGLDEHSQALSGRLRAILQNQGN
A3A conf: confirmation of human APOBEC3A DNA deaminase inhibitors; shares compounds with APOBEC3A inh; inhibition, % at 20 µM; 1,400 tested, 63% active; AID 493151; recombinant A3A, ssDNA deaminase UDG fluorescence assay;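 active means inhibition reaching a set limit, 80% of the first screen's cutoff, at 20 µM in any replicate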
UDG ctr A3A: counter-screen for APOBEC3A inhibitors: UDG; shares compounds with APOBEC3A inh; inhibition, % at 20 µM; 1,000 tested, under 10 active; AID 504714; UDG counterscreen, FAM/TAMRA uracil oligo fluorescence; call rule not given here
Each line names hits and unclear results; the compound was inactive in the other large screens (follow-up assays come after a bar, where shown).

O=C(CCC(=O)N(CC(=O)NC1CCCC1)Cc1cccs1)Nc1nccs1	none
COc1ccc(OCc2nn[nH]n2)cc1	APOBEC3A inh 56 | A3A conf inactive | UDG ctr A3A inactive
O=C(OCc1ccccc1F)c1cc(S(=O)(=O)N2CCCCC2)ccc1N1CCOCC1	none (no result: PfM18AAP inh, APOBEC3G inh, CR mimetic SO, APOBEC3A inh)
O=C(c1ccc(S(=O)(=O)N2CCCC2)cc1)N1CCCCC1	none (no result: PfM18AAP inh)
NC(=O)C[n+]1cccc(C(=O)Nc2ccccc2)c1	APOBEC3A inh 76 | A3A conf 78 | UDG ctr A3A inactive
CC(=O)Nc1ccc(NC(=O)C(C)OC(=O)C2CCC2)cc1 (stereo unspecified)	none (no result: PfM18AAP inh)
CN1CCC(N(C)S(=O)(=O)c2ccc(NC(=O)COc3ccc(F)cc3)cc2)CC1	APOBEC3A inh 64 (no result: PfM18AAP inh) | A3A conf 58 | UDG ctr A3A inactive
CCn1c(=O)c(C(=O)CN2CCN(S(=O)(=O)c3ccc(C)cc3C)CC2)c(N)n(Cc2ccccc2)c1=O	APOBEC3A inh 44 | A3A conf inactive
CCOc1ccc(N2CC(C(=O)Nc3nnc(Cc4ccccc4)s3)CC2=O)cc1 (stereo unspecified)	none
Cc1ccc(NC(=O)CN(C)CC(=O)Nc2ccc(F)c(Cl)c2)cc1	APOBEC3A inh 61 | A3A conf inactive
C=CCN(Cc1ccc(Cl)s1)C(=O)c1cc(S(=O)(=O)N2CCOCC2)ccc1F	none (no result: PfM18AAP inh)
CN1CCC(N(C)S(=O)(=O)c2ccc(NC(=O)COc3ccc([N+](=O)[O-])cc3)cc2)CC1	APOBEC3A inh 50 (no result: PfM18AAP inh) | A3A conf 52 | UDG ctr A3A inactive
C[n+]1cccc(C(=O)NNC(=O)C23CC4CC(CC(C4)C2)C3)c1	APOBEC3A inh 82 | A3A conf 69 | UDG ctr A3A inactive
COc1cccc(N2[C@@H](CC(=O)O)c3ccc(/C=C/C(=O)O)cc3S2(=O)=O)c1	APOBEC3A inh 94 (no result: PfM18AAP inh) | A3A conf 79 | UDG ctr A3A inactive
CSc1ccccc1NC(=O)CN(C)CC(=O)c1[nH]c(C)c(C(C)=O)c1C	APOBEC3A inh 68 (no result: PfM18AAP inh) | A3A conf 50 | UDG ctr A3A inactive
COC(=O)c1ccc(C2/C(=C(\O)c3ccc4c(c3)OCCO4)C(=O)C(=O)N2CCCN2CCOCC2)cc1 (stereo unspecified)	none
O=C(Cn1cc(COc2c(F)c(F)cc(F)c2F)nn1)c1ccc(O)cc1	none (no result: PfM18AAP inh, APOBEC3G inh, CR mimetic SO, APOBEC3A inh)
O=C(COC(=O)C1CCN(S(=O)(=O)c2ccccc2)CC1)NCCc1ccccc1	none (no result: PfM18AAP inh)
CN(CC(=O)Nc1ccc(Cl)cc1)C(=O)CCc1nc2sc3c(c2c(=O)[nH]1)CCCC3	none (no result: PfM18AAP inh)
COc1cc(/C=C2\SC(=Nc3ccccc3)NC2=O)cc(Cl)c1O	none
Cc1cccc(Nc2cc(=O)n(C)c(=O)n2C)c1	none (no result: PfM18AAP inh, APOBEC3G inh, CR mimetic SO, APOBEC3A inh)
CC1(C)CC2CC(C)(CN2S(=O)(=O)c2cccc(C(=O)OCC(=O)NC(N)=O)c2)C1 (stereo unspecified)	APOBEC3A inh 54 (no result: PfM18AAP inh) | A3A conf inactive
CC[n+]1ccccc1/C=C/Nc1ccccc1	APOBEC3A inh 61 | A3A conf 70 | UDG ctr A3A inactive
CS(=O)(=O)c1ccc2sc(NC(=O)c3cc4ccccc4o3)nc2c1	APOBEC3A inh 53 | A3A conf inactive
COc1cc(OC)c(C#N)c(S(=O)(=O)Cc2ccccc2)c1	none
CCCCCCCC[n+]1c(C)n(-c2ccccc2)c2ccc(NC(C)=O)cc21	APOBEC3A inh 42 | A3A conf 70 | UDG ctr A3A inactive
CC(C)(C)c1ccc(NC(=O)c2ccc3c(c2)S(=O)(=O)c2ccccc2C3=O)cc1	APOBEC3A inh 44 (no result: PfM18AAP inh) | A3A conf inactive | UDG ctr A3A inactive
CCc1ccc(/C(C)=N\Nc2ccc([N+](=O)[O-])cc2)cc1	none
CC(=O)c1c(COC(=O)c2cccnc2)nc2ccccc2[n+]1[O-]	APOBEC3A inh 58 | A3A conf 76 | UDG ctr A3A inactive
COc1cc(/C=N\NC(=O)c2ccc(Cl)cc2)ccc1Oc1ccc([N+](=O)[O-])cn1	APOBEC3A inh 48 | A3A conf 63 | UDG ctr A3A inactive
C[C@@H]1CN([C@H](C)CO)C(=O)Cc2cc(NC(=O)Cn3cnnn3)ccc2O[C@@H]1CN(C)Cc1ccc(Cl)c(Cl)c1	none (no result: PfM18AAP inh)
Cc1ccc(NC(=O)C2CCCN2C(=O)c2cccs2)c(C)c1 (stereo unspecified)	APOBEC3A inh 51 | A3A conf 59 | UDG ctr A3A inactive
CCCCC1CCC(C(=O)OC(C)C(=O)Nc2ccc(NC(C)=O)cc2)CC1 (stereo unspecified)	APOBEC3A inh 49 | A3A conf inactive
CC(C)(C)c1ccc(S(=O)(=O)Nc2noc3ccccc23)cc1	none
CN1CCN(C(=O)c2cccn(Cc3c(Cl)cccc3Cl)c2=O)CC1	none
CN(C)/C=C(/C(=O)c1ccc(Cl)cc1)S(C)(=O)=O	APOBEC3A inh 43 | A3A conf inactive
O=C(/C=C/c1ccco1)OCC(=O)N1CCCCC1	APOBEC3A inh 49 (no result: PfM18AAP inh) | A3A conf 38 | UDG ctr A3A inactive
Cc1ccc(NC(=O)C2CCN(C(=O)c3cccs3)CC2)c(C)c1	APOBEC3A inh 44 | A3A conf 67 | UDG ctr A3A inactive
COc1ccc(Cl)cc1C(=O)NNC(=O)c1csc(N2CCOCC2)n1	APOBEC3A inh 41 (no result: PfM18AAP inh) | A3A conf inactive | UDG ctr A3A inactive
C#CCOCCOCCOCCNc1nc(N2CCN(C(=O)[C@H](CO)n3cc([C@@H](N)C(C)C)nn3)CC2)nc(N2CCN(C(=O)[C@H](CO)n3cc([C@@H](N)C(C)C)nn3)CC2)n1	none (no result: PfM18AAP inh, APOBEC3G inh, CR mimetic SO, APOBEC3A inh)
COc1cccc2sc(Nc3nc(-c4ccncc4)cs3)nc12	APOBEC3A inh 45 | A3A conf 24 | UDG ctr A3A inactive
CCOc1ccc(CN2C(=O)c3ccccc3C2=O)cc1C(=O)NC1CC(C)(C)NC(C)(C)C1	APOBEC3A inh 45 (no result: PfM18AAP inh) | A3A conf 64 | UDG ctr A3A inactive
CCC(C(=O)OCC(=O)N1C(C)CCCC1C)c1ccccc1 (stereo unspecified)	none
Nc1ncnc2c1ncn2[C@@H]1O[C@H](CNC(=O)[C@H](N)Cc2cscn2)[C@@H](O)[C@H]1O	none (no result: PfM18AAP inh)
O=C(Cn1c2[n+](c3ccc(C(F)(F)F)cc31)CCCCC2)Nc1ccc(Br)cc1	APOBEC3A inh 47 | A3A conf 14 | UDG ctr A3A inactive
COc1cccc(-c2ccc(-c3noc(-c4cccs4)n3)c(OC)n2)c1	APOBEC3A inh 68 | A3A conf 72 | UDG ctr A3A inactive
O=C(Nc1nc2c(s1)CCCC2)C1CCCN1C(=O)c1cccs1 (stereo unspecified)	APOBEC3A inh 54 | A3A conf 46 | UDG ctr A3A inactive
O=S(=O)(c1ccccc1)N(c1ccccc1)S(=O)(=O)c1ccccc1	none (no result: PfM18AAP inh, APOBEC3G inh, CR mimetic SO, APOBEC3A inh)
O=C(NC1CCCCC1)N1CCC(c2nc3ccc(Cl)cc3[nH]2)CC1	APOBEC3A inh 40 | A3A conf inactive | UDG ctr A3A inactive
FC(F)(F)c1cccc(Cn2c3[n+](c4ccc(C(F)(F)F)cc42)CCCCC3)c1	APOBEC3A inh 49 | A3A conf 75 | UDG ctr A3A inactive
COc1ccc(-c2cn3c(C)c(C(=O)N4CCCc5ccccc54)sc3n2)cc1	none
